# From PubChem BioAssay AID449762 (Southern Research Specialized Biocontainment Screening …, 2010)
# Values joined by “and” are separate entries in the source; they are usually repeats but may differ in a detail not shown here. Equal values may be shown once. About 1,900 (0.58%) of roughly 330,000 compounds were called active. Another 4% or so got no clear call; they are omitted. Rule as the data show it: inconclusive = inhibition above about 70% without an active follow-up result; inactive = below that. These entries were drawn from the full list. Results with a measured potency or affinity are listed apart.
# Assay: M. tuberculosis growth inhibition, HTS (AID 449762);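 also: bacterial growth assessed after seven days of incubation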
# Conditions: M. tuberculosis H37Rv growth inhibition, 7H9 media; at 25 µM; active compounds read high
row,SMILES,inhibition
1,COc1ccccc1OCCNC(=O)/C=C/c1ccc([N+](=O)[O-])cc1,2% (inactive)
2,Cn1c(=O)[nH]c(=O)c2c1nc(NCCCO)n2CCOc1ccccc1,-8.75% (inactive)
3,O=C(C1=COCCO1)N(Cc1nnc(-c2ccccc2Cl)o1)C1CC1,1.25% (inactive)
4,O=C(c1cc2ccccc2o1)N(Cc1nnc(-c2ccccc2Cl)o1)C1CC1,-0.85% (inactive)
5,CCOC(=O)N1CCN(C(=O)c2cc3ccc(OC)cc3[nH]2)CC1,-1.51% (inactive)
6,COc1ccc(C(=S)N2CCC(C(N)=O)CC2)cc1Br,-5.29% (inactive)
7,CC1CCCC(C)N1CC(O)COc1ccc(Cl)cc1 (configuration not stated),-8.81% (inactive)
8,COc1cc(OC)c(C(=O)/C=C/c2ccc(OCc3ccccc3)c(OC)c2)c(OC)c1,55.4% (inactive)
9,COc1ccc(-c2cc(=Nc3ccc(C)cc3)c3ccccc3o2)cc1,18.3% (inactive)
10,CCOc1ccc(N=c2cc(-c3ccc(OC)cc3)oc3ccccc23)cc1,2.75% (inactive)
11,Nc1ccc(C(=O)OCc2nc3cc4ccccc4cc3[nH]2)cc1,3.37% (inactive)
12,Nc1ccc(C(=O)OCCCc2nc3ccccc3[nH]2)cc1,2.21% (inactive)
13,C/C=C(\C)CN1CCCC(CO)(Cc2ccccc2)C1 (configuration not stated),12.6% (inactive)
14,Cc1nc(SCC(=O)N2CCNC2=O)c2ccccc2n1,0.14% (inactive)
15,CCCCCCNC(=O)C(C#N)c1nc2ccccc2nc1N1CCOCC1 (configuration not stated),1% (inactive)
16,N#CC(C(=O)NCCc1ccccc1)c1nc2ccccc2nc1N1CCOCC1 (configuration not stated),4.18% (inactive)
17,CCCc1cc(=O)[nH]c(SCC(=O)c2cc(C)n(C)c2C)n1,2.23% (inactive)
18,Cc1sc2c(c1C)CN(C(C)(C)C)CN2C(=O)c1ccccc1,-8.66% (inactive)
19,COc1ccc(CCNc2nc(N3CCOCC3)nc(N3CCOCC3)n2)cc1OC,-5.04% (inactive)
20,COc1ccc(N2CCN(c3nc(NCCc4ccc(OC)c(OC)c4)nc(OC)n3)CC2)cc1,-2.33% (inactive)
21,Cc1ccc(CNC(=O)CN(C)S(=O)(=O)c2cnc[nH]2)cc1,-4.45% (inactive)
22,Cc1cccc(C)c1NC(=O)COc1ccccc1C(=O)Nc1ccc(Br)cn1,3.17% (inactive)
23,O=C(NC(=S)Nc1ccccc1Cl)C1CC1,11.2% (inactive)

row,SMILES,inhibition
1,COc1cc(NC(=O)C2CCN(S(=O)(=O)c3cccc4nonc34)CC2)cc(OC)c1,2.95% (inactive)
2,CCOC(=O)C(CC)Sc1ncnc2c1nnn2-c1ccc(F)cc1 (configuration not stated),-6.34% (inactive)
3,CCOC(=O)CC(=O)CSc1ncnc2c1nnn2-c1ccc(F)cc1,-7.23% (inactive)
4,COC(=O)c1cc(NC(=O)C(C)c2ccc(CC(C)C)cc2)ccc1O (configuration not stated),20.8% (inactive)
5,CC1CCCN(C(=O)COC(=O)c2cccc(NS(=O)(=O)c3ccccc3)c2)C1 (configuration not stated),-11.8% (inactive)
6,O=C(O)c1cccc(-c2nnn(Cc3ccccc3)n2)c1,-10.4% (inactive)
7,O=C(Cn1nnc(-c2ccccc2)n1)OCc1ccccc1,-6.9% (inactive)
8,CCCCc1nnc(NC(=O)C(=O)OCC)s1,-3.95% (inactive)
9,Cc1ccsc1C(=O)Nc1cccc(-n2cnnn2)c1,-0.76% (inactive)
10,CCN(CC)S(=O)(=O)c1ccc(/C=C/C(=O)OCC(=O)N(C(C)C)C(C)C)cc1,3.48% (inactive)
11,CCN(CC)S(=O)(=O)c1ccc(/C=C/C(=O)OCC(=O)N(C)C)cc1,4.6% (inactive)
12,COc1ccc(NC(=S)N(CCCN2CCCC(C)C2)Cc2cccs2)cc1 (configuration not stated),6.16% (inactive)
13,N#Cc1ccc(Cn2ccnc2C(=O)Nc2ccccc2)cc1,0.04% (inactive)
14,CCN(CC)CCN1C(=O)C(=O)/C(=C(/O)c2ccc(S(=O)(=O)N3CCOCC3)cc2)C1c1ccc(C(C)C)cc1 (configuration not stated),1.15% (inactive)
15,CCNCc1nc2cc(OC)c(OC)cc2c(=O)[nH]1,2.16% (inactive)
16,CCOC(=O)c1sc2nc(C)nc(SCC(=O)NC(C)CCc3ccccc3)c2c1C (configuration not stated),-5.1% (inactive)
17,CCOC(=O)c1sc2nc(C)nc(SC(C)C(=O)NC3CC3)c2c1C (configuration not stated),44% (inactive)
18,O=C(c1ccc(F)cc1)C(CCCCCC(CN1CCOCC1)C(=O)c1ccc(F)cc1)CN1CCOCC1 (configuration not stated),2% (inactive)
19,COc1ncnc2c1oc1ccccc12,6.25% (inactive)
20,c1cncc(-c2nc3c(ccc4ccccc43)[nH]2)c1,-6.09% (inactive)
21,Nc1ccc(-c2nc3c(ccc4ccccc43)[nH]2)cc1,6.07% (inactive)
22,O=C(Nc1ccc(S(=O)(=O)Nc2ccnn2-c2ccccc2)cc1)C(F)(F)F,56.7% (inactive)
23,CC(=O)NC(CC(=O)Nc1nc(-c2ccc(N(C)S(C)(=O)=O)cc2)cs1)c1ccccc1 (configuration not stated),-3.7% (inactive)

row,SMILES,inhibition
1,CC(C)Nc1nc(-c2ccccc2)nc(-n2ccnc2)n1,12.9% (inactive)
2,CCCCCNc1nc(-c2ccccc2)nc(-n2ccnc2)n1,-1.97% (inactive)
3,CCCOc1ccc(-c2nnn(CC(=O)c3ccc4c(c3)OCCO4)n2)cc1,-6.75% (inactive)
4,C=CCN1CC[C@]23c4c5ccc(O)c4O[C@H]2C(=O)CC[C@@]3(O)[C@H]1C5,29.2% (inactive) and -16.4% (inactive)
5,C=CCN1CC[C@]23c4c5ccc(O)c4OC2C(=O)CC[C@@]3(O)C1C5 (some centres not stated),-3.13% (inactive)
6,O=C(Nc1ccc(OCC(F)(F)C(F)F)c(C(F)(F)F)c1)c1ccccc1,3.85% (inactive)
7,COc1ccc(C(=O)Nc2ccc(OCC(F)(F)C(F)F)c(C(F)(F)F)c2)cc1OC,-1.87% (inactive)
8,COc1ccc(S(=O)(=O)N2CCOCC2)cc1NC(=O)CC1CCCC1,-1.2% (inactive)
9,O=C(NCc1ccc(F)cc1)Nc1cccc(Cl)c1,-4.36% (inactive)
10,CC(C)C(=O)Nc1ccc2c(c1)C(=O)N(CCC(=O)O)C2=O,3.16% (inactive)
11,O=C(NCc1ccc2c(c1)OCO2)C1CCCN1S(=O)(=O)c1ccc(Cl)cc1 (configuration not stated),-0.02% (inactive)
12,CC(=O)Nc1cccc(NC(=S)Nc2cccc(Cl)c2Cl)c1,0.32% (inactive)
13,COc1cc(/C=C2\N=C(C)OC2=O)cc(OC)c1OC,6.29% (inactive)
14,COc1cc(/C=C2\SC(c3ccc(C)cc3)=NC2=O)cc(OC)c1OC,-5.86% (inactive)
15,Cc1cccc(/C=N\NC(=O)c2sccc2-n2cccc2)c1,0.5% (inactive)
16,COC(=O)C1=C(c2cccc(C#N)c2)C[C@@H]2CC[C@H]1N2C(=O)NCCc1ccccc1,-2.69% (inactive)
17,NNC(=O)c1sccc1OCc1ccc(Cl)cc1Cl,39.9% (inactive)
18,CNC(=S)NNC(=O)c1sccc1OCc1ccc(Cl)cc1Cl,-1.67% (inactive)
19,CC(C)CC(CO)N1CCN(C(=O)c2ccc(Cl)c(Cl)c2)CCC1=O (configuration not stated),-0.29% (inactive)
20,COc1ccc(NC(=O)c2nnn(CC(=O)Nc3ccccc3OC)c2N)c(OC)c1,-1.76% (inactive)
21,Cn1cnnc1SCc1ccc(C(=O)N=Nc2c(O)n(C)c3ccccc23)cc1,-4.97% (inactive)
22,O=C(N=Nc1c(O)n(Cc2ccccc2)c2ccccc12)c1ccc(O)cc1,8.8% (inactive)
23,Cc1nc2ccccc2c(=O)n1NC(=O)C1CC1,4.78% (inactive)

row,SMILES,inhibition
1,CCCCCCC1CCC(C(=O)Nn2c(C)nc3ccccc3c2=O)CC1 (configuration not stated),12.2% (inactive)
2,COc1ccc(NC(=O)C2CC(c3c(F)cccc3Cl)=NO2)cc1 (configuration not stated),0.25% (inactive)
3,COc1ccc(OCCOc2cccc(C=C3C(=O)NC(=O)NC3=O)c2)cc1,21.3% (inactive)
4,O=C(COc1ccc(Cl)cc1)NCCNC(=O)c1cnccn1,5.05% (inactive)
5,O=C(NCC(c1ccco1)N1CCc2ccccc21)C(=O)Nc1ccccc1F (configuration not stated),8.05% (inactive)
6,CCC(C(=O)O)n1nnc(-c2ccc(-c3ccc(OC)cc3)cc2)n1 (configuration not stated),4.02% (inactive)
7,CCCCOc1ccc(-c2nnn(CC(=O)Nc3ncc(CC(=O)OCC)s3)n2)cc1,4.47% (inactive)
8,CC1Cc2ccccc2N1C(=O)CN1CCC(C(N)=O)CC1 (configuration not stated),0.29% (inactive)
9,O=C(NCc1ccccc1)c1ccc2c(=O)[nH]c3c(C(=O)NCC4CCCO4)sc(=S)n3c2c1 (configuration not stated),9.46% (inactive)
10,Cc1ccc(CNC(=O)c2ccc3c(=O)[nH]c4c(C(=O)NCC5CCCO5)sc(=S)n4c3c2)cc1 (configuration not stated),6.08% (inactive)
11,COC(=O)c1ccc(NC(=S)N2CCN(Cc3ccccc3Cl)CC2)cc1,3.97% (inactive)
12,COc1ccc(OC)c(NC(=O)CSc2nc(N3CCOCC3)nc(N3CCOCC3)n2)c1,-13% (inactive)
13,COc1ccc(Nc2ncc3c(n2)CC(c2ccc(C)cc2)CC3=O)cc1 (configuration not stated),11% (inactive)
14,COc1ccc(Nc2ncc3c(n2)CC(c2ccc(OC)cc2)CC3=O)cc1 (configuration not stated),5.93% (inactive)
15,CC(=O)c1c(COC(=O)c2cccc(C)c2)nc2ccccc2[n+]1[O-],-1.11% (inactive)
16,CC(=O)c1c(N2CCCCC2)nc(=S)n(-c2ccccc2)c1C,-9.27% (inactive)
17,CN1CCC(N(C)C(=O)c2ccc(Cl)c(S(=O)(=O)Nc3cc(Cl)ccc3Cl)c2)CC1,-3.22% (inactive)
18,O=C(CCCN1C(=O)c2cccnc2C1=O)N1CC(=O)N(CCc2ccccc2)C(=O)C1,2.7% (inactive)
19,CC1CCN(CCNC(=O)C2CCN(S(=O)(=O)c3cccc4nsnc34)CC2)CC1,-5.73% (inactive)
20,O=C(Cn1ncc(N2CCCC2)c(Cl)c1=O)c1ccc(Cl)cc1,-5.18% (inactive)
21,CO/N=C(\Cn1ncc(N2CCOCC2)c(Br)c1=O)c1ccc(Cl)cc1,-12.1% (inactive)
22,O=C(NCCC(=O)N1CCC2(CC1)NCCc1[nH]cnc12)c1cccc(C(F)(F)F)c1,-1.8% (inactive)
23,CS(=O)(=O)Nc1ccc(C2=NN(C(=O)c3ccco3)C(c3ccccc3)C2)cc1 (configuration not stated),2.8% (inactive)
